Compound activity from PubChem BioAssay.
Compounds with a hit are over-represented: about 1.2% of the library has one in this group of screens.
CCT modulator = cytosolic chaperonin activity modulation; purified chaperonin ATPase assay, HTRF ADP detection, 30 min; activity change, % (no concentration beside the values), hits read low; hit rate 0.3% among 360,000; AID 651819; in the data active = activity change below about -30%; note: % is set by controls: 0 for no effect and ±100 for the full control effect
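First, chaperonin was dispensed at 40 nM or 20 nM final depending on batch activity. Next, compounds were pinned at 76 uM and ATP added at 10 uM. After 30 min at 37 °C, ADP detection reagents ran 30 min at ambient temperature.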
TSHR antag = antagonists of human thyroid stimulating hormone receptor | P16473 | TSHR-expressing cells, TSH-stimulated cAMP HTRF, 2 h; stronger effect = lower value | activity change, negative = inhibition, % at 11.5 µM | hit rate 0.2% among 330,000 | AID 504810;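 active = activity change below a set negative limit, meaning inhibition stronger than a set level, cut at about -70% in these data; inconclusive = activity change between two set negative limits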; note: % is set by controls: 0 for no effect and ±100 for the full control effect
Target sequence (P16473 whole entry, looked up): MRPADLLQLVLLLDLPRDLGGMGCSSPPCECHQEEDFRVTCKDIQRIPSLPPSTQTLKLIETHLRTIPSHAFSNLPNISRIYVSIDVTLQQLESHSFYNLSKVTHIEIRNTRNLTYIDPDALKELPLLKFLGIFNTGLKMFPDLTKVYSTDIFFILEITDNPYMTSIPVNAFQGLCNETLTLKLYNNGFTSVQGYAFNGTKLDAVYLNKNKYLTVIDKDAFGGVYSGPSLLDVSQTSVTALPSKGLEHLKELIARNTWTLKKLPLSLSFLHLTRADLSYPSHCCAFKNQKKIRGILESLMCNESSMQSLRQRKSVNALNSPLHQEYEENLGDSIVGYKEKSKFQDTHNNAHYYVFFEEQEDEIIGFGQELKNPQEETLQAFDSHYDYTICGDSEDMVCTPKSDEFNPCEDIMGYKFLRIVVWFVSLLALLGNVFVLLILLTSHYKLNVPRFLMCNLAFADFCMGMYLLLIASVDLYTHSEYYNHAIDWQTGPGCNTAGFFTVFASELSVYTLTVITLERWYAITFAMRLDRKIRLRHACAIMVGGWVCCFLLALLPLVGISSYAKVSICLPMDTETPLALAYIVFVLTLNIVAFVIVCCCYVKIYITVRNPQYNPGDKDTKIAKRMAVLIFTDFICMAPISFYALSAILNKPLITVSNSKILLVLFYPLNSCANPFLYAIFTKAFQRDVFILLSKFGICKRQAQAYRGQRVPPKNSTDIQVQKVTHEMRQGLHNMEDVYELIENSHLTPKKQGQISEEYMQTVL
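TSHR-expressing cells, 200/well, pre-treated with compound, then stimulated with EC80 TSH (4nM final) for 2 hours at 37 deg C. cAMP measured by competitive HTRF: anti-cAMP cryptate antibody in lysis buffer plus cAMP-d2, read after 30 minutes at room temperature.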
gsp antagonist = antagonists of gsp mutant (McCune-Albright syndrome) | AID 624288 | gsp-mutant cells, cAMP HTRF, 30 min | Potency, µM (doses to about 76.9 µM), without a hit: top-dose activity change, negative = inhibition, usual class: inhibitors | hit rate 0.4% among 340,000; calls by dose curve; cell line not stated here;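 note: intracellular cAMP measured with PDE inhibitor Ro 20-1724 present during compound exposure; potency is the fitted concentration of half-maximal effect; % is set by controls: 0 for no effect and ±100 for the full control effect; nearly all actives have a fitted effect of over 65% in size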
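HTRF cAMP read-out (cAMP-d2 plus anti-cAMP antibody-K in lysis buffer, 30 min RT). Before lysis, cells are exposed to compounds with […] for 30 min at 37C in DPBS containing Ca/Mg, BSA and Tween 20.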
MmCpn inh = blocks the Methanococcus maripaludis chaperonin Mm-Cpn; purified Mm-Cpn ATPase, ADP Transcreener TR-FRET; hit rate 0.031% among 330,000; Potency, µM (highest dose often 76.9 µM), for inactives: top-dose activity, negative = inhibition, actives largely listed as inhibitors; AID 504842; active = well fitted inhibition curve with a large enough effect; inconclusive = small, poorly fitted or top-dose-only effect; note: potency is the fitted concentration of half-maximal effect; % is set by controls: 0 for no effect and ±100 for the full control effect; nearly all actives have a fitted effect of over 80% in size
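Compound-treated chaperonin, 25 nM final, turns over 10 uM ATP at 37°C for 30 min following a 10 min preincubation; ADP generated competes with ADP-d2 for Eu-cryptate antibody, lowering FRET.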
gsp ag = gsp mutant agonism. Potency, µM (doses to about 76.9 µM), for inactives: at the highest dose activation (cAMP increase), hits mostly activators. hit rate 0.13% among 340,000. AID 624287. gsp mutant cells, cAMP HTRF, 30 min; active = well fitted activation curve with a large enough effect; inconclusive = small, poorly fitted or top-dose-only effect, or another doubt; inactive = no such curve, though single readings can be large or run the other way; cell line not stated here;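 note: phosphodiesterase inhibitor Ro 20-1724 added with compounds to block cAMP breakdown; potency is the fitted concentration of half-maximal effect; nearly all actives have a fitted effect of over 60% in size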
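Cells stably selected in G418 were plated at 2000/well, grown 16-24 hr, then given compounds in DMSO with the PDE inhibitor […] (300 uM solution added) for 30 min at 37C; cAMP was read by HTRF.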
uPA generation = inhibitors of cell surface uPA generation | cell surface uPA generation assay, qHTS | Potency, µM (highest dose often 38.3 µM), for the others: at the top dose activity change, negative = inhibition, most hits filed as inhibitors | hit rate 0.31% among 330,000; active = well fitted inhibition curve with a large enough effect; inconclusive = small, poorly fitted or top-dose-only effect; inactive = no such curve, though single readings can be large or run the other way; tested in mouse RAW 264.7 cells; note: potency is the fitted concentration of half-maximal effect; % is set by controls: 0 for no effect and ±100 for the full control effect; nearly all actives have a fitted effect of over 55% in size
Active calls of the source: *; ? = inconclusive; · = no result shown; [ ] = remark or other dose.

SMILES | CCT modulator | TSHR antag | gsp antagonist | MmCpn inh | gsp ag | uPA generation
CC(C)N(C(=O)[C@H]1CC(CC(=O)NCc2ccco2)C(=O)N2CCc3c([nH]c4ccccc34)[C@]12C)C(C)C (some centres undefined) | -0.6 | -6.0 | -2.8% | 0.5% | · | -9.2%
Cc1ccc(C)c(C(=O)N(Cc2nc(-c3ccc(Cl)cc3)no2)C(C)C)c1 | -0.5 | -22.3 | -22.0% | -0.3% | -35.9% | -18.9%
Cc1cc(C)cc(C(=O)NC(CC(N)=O)c2ccc(NCCN3CCCC3)c([N+](=O)[O-])c2)c1 (centres undefined) | -4.2 | -89.5* | 6.5% | -1.0% | · | 13.5%
COc1cc(OC)c(OC)cc1/C=N/Nc1nc2ccccc2[nH]1 | -2.7 | -12.4 | -0.5% | -4.5% | -6.6% | 5.2%
CN(C)S(=O)(=O)c1ccc(C(=O)Nc2nnc(-c3ccc4c(c3)CCCC4)o2)cc1 | -3.5 | 9.8 | -4.7% | -2.2% | ? | 4.47µM*
CCOC(=O)C1CCN(C(=O)Cn2nc(C)n3cccc3c2=O)CC1 | 0.4 | 44.9 | 6.3% | 2.8% | ? | 6.8%
N#Cc1ccc(OCC(=O)OCC(=O)c2ccc[nH]2)cc1 | -0.8 | 3.8 | -20.3% | -2.8% | 6.4%[15.4 µM] | 1.6%
COc1ccccc1-c1cc(C(=O)NCc2cccs2)no1 | -0.5 | 12.9 | -13.5% | -1.9% | -24.6% | 3.1%
Cc1nc2ccc([N+](=O)[O-])cc2c(=O)n1Cc1cccc(F)c1 | -1.0 | -6.5 | 10.2% | -0.4% | 14.1µM* | 2.2%
O=C1COc2ccc(S(=O)(=O)Nc3ccc(F)cc3)cc2N1 | -3.0 | 0.5 | -1.6% | 0.2% | 2.24µM* | -8.9%
Cc1ccc(NCC(=O)N/N=C/c2cc3ccccc3nc2Cl)cc1 | 0.8 | -6.9 | -7.3% | -0.5% | 16.2% | 2.6%
CC(C)c1ccc(NC2CCCN(C(=O)CCN3CCCC3=O)C2)cc1 (centres undefined) | -34.0* | 0.2 | 4.8% | -5.9% | -12.1% | 1.4%
O=C(c1ccc([N+](=O)[O-])o1)N1CCc2ccccc21 | -1.2 | -6.0 | -5.1% | -4.2% | -5.2%[15.4 µM] | -7.5%
c1ccc2c(CCNc3ncnc4nc[nH]c34)c[nH]c2c1 | 0.2 | -12.1 | -8.1% | 0.1% | ? | 2.82µM*
CSCSC1=C(C#N)C(c2ccccc2Cl)C(C(C)=O)=C(C)N1 (centres undefined) | -0.4 | -79.8* | -4.2% | -8.0% | 0.0% | -13.3%
O=C(c1c[nH]c2ccccc12)C(O)C(c1ccccc1)N1CCOCC1 (centres undefined) | -1.5 | -2.4 | 3.0% | 1.0% | 0.2% | 2.6%
O=C(OC1CCOC1=O)c1cc(-c2cccs2)nc2ccccc12 (centres undefined) | -74.0* | 0.1 | -13.9% | -10.7% | 8.3%[15.4 µM] | -2.9%
COc1ccc(-c2c(=O)n(OC)c3ccccc3[n+]2[O-])cc1OC | -1.2 | -1.0 | -0.2% | -0.7% | -6.3% | -4.5%
C/C(=N\NC(N)=S)C1C2C3CC4C5CC(C42)C1C53 (centres undefined) | 2.7 | -22.3 | 15.4% | 2.6% | 12.9% | -12.4%
CCOc1ccc(C2/C(=C(/O)c3ccc(OC)cc3)C(=O)C(=O)N2c2cc(C)on2)cc1OC (centres undefined) | -1.4 | -2.1 | ? | -0.8% | 1.4% | -4.1%
Cc1noc(C)c1C(c1ccccc1)S(=O)(=O)c1ccccc1 (centres undefined) | -0.9 | -0.5 | -10.3% | 0.2% | 25.1% | 1.3%
Cc1ccc(C(=O)C2=C(O)C(=O)N(c3ncccn3)C2c2ccccc2F)o1 (centres undefined) | -66.5* | -110.5* | -7.3% | -15.3% | 2.82µM* | -1.1%
N#C/C(=N\Nc1ccc(Cl)cc1)C(=O)c1ccccc1 | 1.6 | -47.6 | 28.2µM* | -2.3% | -3.2%[15.4 µM] | -8.9%
Cc1nnc(N2C(=O)c3cccc4c([N+](=O)[O-])ccc(c34)C2=O)s1 | -1.7 | ? | -25.9% | 1.2% | ? | 10µM*
CC1CCN(C(=O)C(=O)c2cn(CC(=O)N3CCCCCC3)c3ccccc23)CC1 | -1.2 | 7.5 | -9.7% | -12.8% | 11.7% | -5.4%
CC1(C)CC(C(N)=S)CCO1 (centres undefined) | 1.0 | -2.5 | 6.6% | -1.3% | 28.8%[15.4 µM] | 0.2%
CCCC(=O)Nc1ccc2c(c1)nc(CN1CCN(C(=O)OCC)CC1)n2C | 0.7 | -5.0 | 0.3% | -0.4% | -18.4% | -1.7%
